SMILES strings stand for the structures. Values without a mark were called inactive. Results filed as inconclusive are left out. The source made the active and inactive calls. Calls come from the whole dose curve; as a rule, active = well fitted curve in the direction sought with a large enough effect in the repeat runs; inconclusive = weak or mixed curves; inactive = no such curve, though single readings can be large; an effect the other way counts as inactive or inconclusive.

Test [1] in a line: A CellTox Green Cytotoxicity Assay to monitor cytotoxicity in HEK293 cells - 32 hour (AID 1224881). Note: nearly all actives have a fitted effect of over 40% in size. Note: potency is the fitted concentration of half-maximal effect. A digest of the protocol:
(§1)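 Real-time, in one plate: 600 HEK293 cells/well with dead-cell DNA dye, pinned compound after 5 h, 37 C incubation over 40 h; viable cells give no appreciable fluorescence.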

A short description of test [2]: A CellTox Green Cytotoxicity Assay to monitor cytotoxicity in HEK293 cells - 8 hour (AID 1224884). Note: nearly all actives have a fitted effect of over 35% in size. A digest of the protocol: as §1
Test [3] in a line: qHTS RealTime-Glo MT Cell Viability Assay in HepG2 cells - 16 hour (AID 1224885). Note: nearly all actives have a fitted effect of over 50% in size. In a few lines: (§2)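 HepG2 cells (600/well) were dispensed with RealTime-Glo reagents, incubated 5 h at 37 °C, then treated with compounds in DMSO for up to 40 h. Nonlytic NanoLuc luminescence reflecting viable cells was read at each stated time point.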
Test [4] can be described thus: qHTS RealTime-Glo MT Cell Viability Assay in HEK293 cells - 24 hour (AID 1224886). Note: nearly all actives have a fitted effect of over 50% in size. Note: potency is the fitted concentration of half-maximal effect. In a few lines:
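HEK293 cells seeded with NanoLuc/prosubstrate reagent, rested 5 h at 37 C, then dosed and kept at 37 C up to 40 h. Nonlytic real-time luminescence from viable cells read at 0, 8, 16, 24, 32 and 40 h.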
For orientation: In qHTS, concentration-response curves come from the screen itself.

Test [5] is described as follows: qHTS RealTime-Glo MT Cell Viability Assay in HEK293 cells - 8 hour (AID 1224887). Note: nearly all actives have a fitted effect of over 50% in size. Note: potency is the fitted concentration of half-maximal effect. A digest of the protocol: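 Kinetic, non-lysing viability readout. Seed HEK293 (600/well) with reagent, incubate 5 h at 37 C/5% CO2, pin 23 nL compound in DMSO, incubate at 37 C, read luminescence at 0, 8, 16, 24, 32, 40 h.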
Test [6] in a line: A CellTox Green Cytotoxicity Assay to monitor cytotoxicity in HEK293 cells - 16 hour (AID 1224888). Note: nearly all actives have a fitted effect of over 35% in size. A digest of the protocol: as §1
Test [7] in a line: qHTS RealTime-Glo MT Cell Viability Assay in HepG2 cells - 0 hour (AID 1224889). Note: nearly all actives have a fitted effect of over 50% in size. In a few lines: as §2
Test [8] in a line: A CellTox Green Cytotoxicity Assay to monitor cytotoxicity in HepG2 cells - 0 hour (AID 1224882). Note: nearly all actives have a fitted effect of over 35% in size. In a few lines: (§3)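 Cytotoxicity was tracked as dead-cell DNA fluorescence in HepG2 cells treated with test compounds at 37 C; each time-point value comes from one kinetic series spanning 0, 8, 16, 24, 32 and 40 h.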
Test [9] can be described thus: A CellTox Green Cytotoxicity Assay to monitor cytotoxicity in HepG2 cells - 32 hour (AID 1224883). Note: nearly all actives have a fitted effect of over 50% in size. In a few lines: as §3
Test [10] is described as follows: A CellTox Green Cytotoxicity Assay to monitor cytotoxicity in HepG2 cells - 8 hour (AID 1224890). Note: nearly all actives have a fitted effect of over 45% in size. A digest of the protocol:
as §3

Consider `NC(=O)Nc1ccc(Cl)cc1`, for which the Potency result in test [1], in [2], in test [3], in test [4], in [5] and in test [6] was “inactive” throughout. Also, the Potency entry in [7] was “inactive”.

Turning to `CC(C)(CCl)c1ccccc1`, the Potency entry in test [8], in test [9], in [2], in test [3], in [4] and in test [5] was “inactive” throughout. The Potency result in test [6], in test [7] and in [10] was “inactive” each time.

For `O=C(O)c1cccnc1C(=O)O`, the Potency entry in [8], in test [9], in [2], in test [3], in test [4] and in test [5] was “inactive” each time. The Potency result in test [6], in [7] and in test [10] was “inactive” each time.

With `CC[C@@H]([C@H](C)O)n1ncn(-c2ccc(N3CCN(c4ccc(OC[C@@H]5CO[C@@](Cn6cncn6)(c6ccc(F)cc6F)C5)cc4)CC3)cc2)c1=O`, the Potency entry in test [1], in [9], in test [2], in test [6], in test [7] and in test [10] was “inactive” each time. Besides, the Potency in test [4] was 2.68 µM (active); in test [5], 6.01 µM (active).

For `CC(C)(C)CC(C)(C)c1ccc(OCCO)cc1`, the Potency in [1] was 54.6 µM (active); in test [4], 5.46 µM (active); in test [5], 7.72 µM (active). The Potency result in [9], in test [3] and in test [10] was “inactive” each time.

Consider `CN1CCCN=C1/C=C/c1cccs1`, for which the Potency entry in test [8], in [9], in test [2], in test [3], in test [4] and in test [5] was “inactive” in each case. Besides, the Potency entry in test [6], in test [7] and in [10] was “inactive” each time.

As to `C=CC(C)(C)CC(=O)OC`, the Potency result in test [1], in test [9], in test [2], in test [3], in test [6] and in [7] was “inactive” throughout. Also, the Potency in test [4] is 1.38 µM (active).

On to `COC(=O)CC(=O)C(C)(C)C`, for which the Potency entry in test [8], in test [9], in test [2], in test [3], in test [4] and in test [5] was “inactive” in each case. The Potency entry in test [6] and in test [7] was “inactive” throughout.

In the case of `CC1=CC(O)CC(C)(C)C1` (stereo not given), the Potency entry in test [8], in test [9], in test [2], in test [3], in [4] and in test [5] was “inactive” each time. The Potency result in [6], in test [7] and in test [10] was “inactive” each time.

Regarding `N#C[C@@H]1C[C@@H]2C[C@@H]2N1C(=O)[C@@H](N)C12CC3CC(CC(O)(C3)C1)C2`, the Potency entry in [8], in [9], in [2], in test [3], in [4] and in test [5] was “inactive” in each case. The Potency result in [6] and in test [7] was “inactive” in each case.

Regarding `Nc1ccc(S(=O)(=O)O)cc1`, the Potency entry in [8], in test [9], in test [2], in test [3], in test [4] and in [5] was “inactive” in each case. Besides, the Potency result in test [6] and in test [7] was “inactive” in each case.

As to `OC/C(Br)=C(\Br)CO`, the Potency result in test [8], in [9], in [2], in [3], in test [4] and in test [5] was “inactive” in each case. The Potency entry in test [6], in test [7] and in test [10] was “inactive” in each case.

With `C=CC(=O)NCOCC(C)C`, the Potency result in test [8], in test [9], in test [2], in test [3], in test [4] and in test [5] was “inactive” each time. In addition, the Potency entry in [6], in [7] and in test [10] was “inactive” in each case.

Turning to `NC(=O)Nc1ccc(Cl)c(Cl)c1`, the Potency result in [8], in test [9], in [2], in [3], in [4] and in [5] was “inactive” throughout. In addition, the Potency result in test [6], in test [7] and in test [10] was “inactive” each time.

For `CCCCC(CC)CNCC(CC)CCCC` (stereo not given), the Potency result in test [8], in test [9], in test [2], in [3], in test [4] and in test [5] was “inactive” throughout. In addition, the Potency entry in test [6] and in [10] was “inactive” in each case.

As for `C=CC(=C)CCCC(C)(C)OC(C)=O`, the Potency result in [8], in [9], in test [2], in [3], in [4] and in [5] was “inactive” throughout. Besides, the Potency result in test [6], in test [7] and in test [10] was “inactive” throughout.

Turning to `COc1ccc(C(=O)c2cccc(O)c2)c(OC)c1`, the Potency entry in [8], in test [9], in test [2], in test [3], in test [4] and in [5] was “inactive” in each case. Further, the Potency result in [6], in test [7] and in test [10] was “inactive” in each case.

Take `CCOC(=O)N1CCC(n2c(=O)[nH]c3cc(Cl)ccc32)CC1`: the Potency entry in test [1], in test [9], in [2], in test [3], in [7] and in [10] was “inactive” each time.

`CN1Cc2cc(C(=O)N3CCC(C4CCNCC4)CC3)ccc2N[C@@H](CC(=O)O)C1=O`: the Potency entry in test [8], in test [9], in test [2], in test [3], in test [4] and in test [5] was “inactive” throughout. In addition, the Potency entry in [6] and in test [7] was “inactive” each time.

Source of the values: PubChem BioAssay (Tox21).
